FadD28 binding: inhibitors of Mycobacterium tuberculosis FadD28 bisubstrate binding | inhibition, % at 12.5 µM | 360,000 compounds, 0.22% hits | AID 588549 | FadD28 bisubstrate probe binding, fluorescence polarization; in the data active means inhibition above about 8.5%, passing the limit was not always enough
SARS 3CLpro inh: SARS-CoV 3CLpro protease inhibition. P0C6X7. recombinant SARS-CoV 3CLpro, quenched FRET peptide cleavage. inhibition, % at 6 µM. 290,000 compounds, 0.14% hits. AID 1706; in the data active means inhibition above about 12%
BioA inh: BioA (M. tuberculosis) enzyme inhibition. purified M. tuberculosis BioA enzyme, plate reader. inhibition, % at 9.99 µM. 360,000 compounds, 0.096% hits. AID 602481; in the data active means inhibition above about 40%
GDH-TPI counter-1: inhibits GDH-TPI coupling enzymes, artifact for Mtb FBA screen; GDH-TPI coupled enzyme counterscreen, NADH absorbance; inhibition, % at 4.8 µM; 360,000 compounds, 1.2% hits; AID 588335; in the data active means inhibition above about 30%;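 further: 0% = DMSO wells and 100% = wells lacking the enzyme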
FBA Mtb inh: inhibitors of M. tuberculosis fructose-bisphosphate aldolase. P9WQA3. purified M. tuberculosis FBA, fluorescence read-out. inhibition, % at 1 µM. 360,000 compounds, 2.3% hits;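 further: 0% = vehicle and 100% = reference inhibitor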
Target sequence (P9WQA3 whole entry, looked up): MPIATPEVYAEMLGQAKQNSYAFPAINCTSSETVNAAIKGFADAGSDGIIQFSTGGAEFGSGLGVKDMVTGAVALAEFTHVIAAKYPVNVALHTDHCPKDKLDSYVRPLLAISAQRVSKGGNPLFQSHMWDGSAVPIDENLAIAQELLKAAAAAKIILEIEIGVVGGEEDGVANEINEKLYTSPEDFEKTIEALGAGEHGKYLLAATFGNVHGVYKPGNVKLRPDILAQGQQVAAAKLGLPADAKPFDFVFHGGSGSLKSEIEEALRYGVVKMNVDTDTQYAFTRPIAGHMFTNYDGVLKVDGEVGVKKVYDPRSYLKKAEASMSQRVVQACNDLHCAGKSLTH
Mtb FBA inh conf: Mtb FBA inhibition, confirmed | inhibition, % at 1 µM | 5,600 compounds, 78% hits | shares compounds with FBA Mtb inh | purified M. tuberculosis FBA, fluorescence read-out;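 further: 0% = vehicle wells and 100% = reference inhibitor wells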
GDH-TPI counter-2: counter-screen for M. tuberculosis FBA inhibitors: GDH-TPI coupled enzyme inhibition; inhibition, % at 1 µM; 5,600 compounds, 81% hits; GDH-TPI coupled enzyme counterscreen, fluorescence; shares compounds with FBA Mtb inh; in the data active means inhibition above about 10%
GDH-TPI DR: counter-screen for M. tuberculosis FBA inhibitors: GDH-TPI dose response | shares compounds with FBA Mtb inh | GDH-TPI coupled enzyme assay, fluorescence, artifact counterscreen | IC50, µM | 170 compounds, 79% hits | AID 652145; call rule not given here
The depositor's hits bear a star; . = no result shown; + = active, no number. Rows were chosen to be rich in hits. Some 3.1% of all compounds tested hit in one or more screens of this group. Unless noted, no stated cut-off is given here; in the data, active means inhibition above about 27%; inactive means the rest.

SMILES	FadD28 binding	SARS 3CLpro inh	BioA inh	GDH-TPI counter-1	FBA Mtb inh	Mtb FBA inh conf	GDH-TPI counter-2	others
COc1ccc(/C=N/NC(=O)c2nc(Cl)c(Cl)c(N)c2Cl)cc1COc1ccccc1F	-1	5	-2	20	25	.	.
O=C(CCCN1C(=O)/C(=C/c2ccccc2)SC1=S)Nc1ccc(C(=O)O)c(O)c1	-3	5	3	11	-4	.	.
O=C(C[C@H]1CC[C@H](NC(=O)Nc2cc(F)ccc2F)[C@H](CO)O1)Nc1ccccc1	.	.	5	.	.	.	.
COc1ccc2nc3oc(C(=O)NCc4cccs4)cc3cc2c1	-1	-4	-1	24	32*	2	-4
CCCN(C)C[C@@H]1Oc2ncc(C#Cc3ccccc3OC)cc2C(=O)N([C@H](C)CO)C[C@@H]1C	.	.	-2	.	.	.	.
CNc1ccccc1C(=O)OCC(=O)N1CCN(c2ccc(OC)cc2)CC1	-2	-5	0	5	73*	0	-5
C[C@H]1CN([C@@H](C)CO)S(=O)(=O)c2ccc(-c3cccc(C(=O)N(C)C)c3)cc2O[C@@H]1CN(C)C	.	.	0	.	.	.	.
Cc1cccn2c(=O)c3cc(C(=O)N4COCC4(C)C)sc3nc12	-3	3	.	-8	44*	191*	149*
O=C(CC1CC1)Nc1ccc2c(c1)[C@H]1C[C@H](CC(=O)NC3CCCC3)O[C@H](CO)[C@H]1O2	.	.	0	.	.	.	.
CC(=O)N(C)C[C@H]1Oc2ncc(C#Cc3cccnc3)cc2C(=O)N([C@@H](C)CO)C[C@@H]1C	.	.	1	.	.	.	.
C[C@@H]1CN([C@@H](C)CO)C(=O)c2cc(NS(=O)(=O)c3ccc(F)cc3)ccc2O[C@@H](C)CCCCO[C@H]1CN(C)Cc1ccc(C(=O)O)cc1	.	.	1	.	.	.	.
O=C(NCC1CCCO1)c1cc(-c2ccncc2)nc2ccccc12 (configuration not stated)	-2	.	.	-1	1	.	.
Cc1ccc2[nH]c(-c3cccc(N)c3)cc2c1	-6	-1	-1	9	43*	152*	128*
C=CCNc1nc(Nc2ccc(-c3nc4ccccc4o3)cc2)nc(N2CCOCC2)n1	-1	-6	-3	35*	97*	19	-4	GDH-TPI DR=0.49*
N=c1c(S(=O)(=O)c2ccc(F)cc2)cc2c(=O)n3ccccc3nc2n1CC1CCCO1 (configuration not stated)	1	-7	-4	7	84*	97*	79*
CCN1CCN(C(c2cc3cc4c(cc3[nH]c2=O)OCO4)c2nnnn2C(C)(C)CC)CC1 (configuration not stated)	-2	0	.	32*	94*	9	1
Cc1nc(-c2cccc(S(=O)(=O)N3CCC(C)CC3)c2)cs1	-3	5	1	0	41*	+	+
[O-][n+]1nc2ccccc2c2ccccc21	0	.	1	13	37*	88*	78*
CN1OC[C@@H]2C(=O)N3CCc4c([nH]c5ccccc45)[C@@H]3C[C@@H]21	0	.	-3	-8	38*	+	192*
Cc1ccc2nc(-c3ccc(NC(=O)CSc4nccc(=O)[nH]4)cc3)sc2c1	-2	-2	.	24	53*	+	+
C[C@H](CO)N1C[C@H](C)[C@@H](CN(C)C(=O)C2CCOCC2)Oc2ncc(C#CC(C)(C)O)cc2C1=O	.	.	-1	.	.	.	.
COc1ccc2c(c1)/C(=C/c1cc(OC)c(OC)c(OC)c1)C(=O)N2	1	.	.	19	0	.	.
COc1ccc(N2CC(NS(=O)(=O)c3cccnc3)CC2=O)cc1OC (configuration not stated)	-1	.	-1	1	30*	106*	77*
C[C@H](CO)N1C[C@H](C)[C@H](CN(C)Cc2ccc(C(F)(F)F)cc2)Oc2c(NC(=O)c3nc4ccccc4s3)cccc2C1=O	.	.	-1	.	.	.	.
CCN(Cc1ccccc1)S(=O)(=O)c1ccc2c(c1)NC(=O)CS2	-5	0	2	4	2	.	.
SMILES	FadD28 binding	SARS 3CLpro inh	BioA inh	GDH-TPI counter-1	FBA Mtb inh	Mtb FBA inh conf	GDH-TPI counter-2	others
CCN(CC)CCN(C(=O)c1ccc2c(c1)OCCO2)c1nc2cc3c(cc2s1)OCO3	-3	5	0	4	-1	.	.
CO[C@@H]1CN(C)C(=O)c2cc(NC(=O)NC3CCCCC3)ccc2OC[C@H](C)NC[C@@H]1C	.	.	-1	.	.	.	.
CC(C)NC(=O)N(C)C[C@@H]1OCCCC[C@H](C)Oc2ccc(NS(=O)(=O)c3ccccc3)cc2C(=O)N([C@@H](C)CO)C[C@@H]1C	.	.	-1	.	.	.	.
O=C(Nc1cccc2ccccc12)N1CCc2ccccc2C1	-2	2	0	7	43*	14	-3	GDH-TPI DR=>10
COc1cccc2c(=O)c(C(=O)NCCc3ccccc3)c[nH]c12	-3	.	2	10	48*	63*	45*
CCn1c(C)c(CCC(=O)O)c(=O)n2nc(-c3ccccc3OC)cc12	1	2	-3	12	54*	40*	41*
CN(Cc1ccccc1)C(=O)COC(=O)Cc1ccc(Cl)cc1	-6	.	.	1	-3	.	.
COc1ccc(NC(=O)Nc2ccc3c(c2)C(=O)N([C@@H](C)CO)C[C@H](C)[C@@H](CN(C)S(=O)(=O)c2cccs2)O3)cc1	.	.	2	.	.	.	.
O=C(N[C@@H]1CC[C@H](CC(=O)N2CCOCC2)O[C@H]1CO)c1ccccn1	.	.	-3	.	.	.	.
O=C(C[C@H]1CC[C@H]2[C@@H](COC[C@H](O)CN2C(=O)c2ccncc2)O1)NC1CCC1	.	.	-3	.	.	.	.
Cc1nc2oc3c(NCc4ccccn4)ncnc3c2c2c1COC(C)(C)C2	-1	-3	8	9	94*	86*	74*
CC(=O)Nc1ccc(S(=O)(=O)Nc2nc3nc(-c4ccccc4)cc(-c4ccccc4)n3n2)cc1	-18	9	4	7	24	.	.
CC(C)c1ccc(NS(=O)(=O)c2ccc(-n3cccn3)cc2)cc1	-2	6	1	-2	-1	.	.
CCOC(=O)/C(C#N)=C/c1c(N2CCN(Cc3ccc4c(c3)OCO4)CC2)nc2c(C)cccn2c1=O	-1	-5	-2	7	-2	.	.
CCOC(=O)c1sc2nc(CC(=O)OC)nc(NCc3ccc(F)cc3)c2c1C	1	0	0	17	32*	+	148*
COc1ccc(CNC(=O)c2c([S-])n(-c3ccc(C)cc3)c3cccc[n+]23)cc1	-1	7	.	5	36*	70*	97*
CCOc1ccc2nc(NCCCNS(=O)(=O)c3ccc(F)cc3)c(C#N)cc2c1	-2	0	.	8	40*	0	-3
Cc1cc(C(=O)Nc2cccc3c2O[C@@H](CN(C)Cc2ccc(Cl)c(Cl)c2)[C@@H](C)CN([C@H](C)CO)C3=O)n(C)n1	.	.	1	.	.	.	.
COCCNC(=O)C[C@@H]1CC[C@@H]2[C@H](COc3ccc(NC(=O)Nc4ccccc4)cc3C(=O)N2C)O1	.	.	12	.	.	.	.
CCCNC(=O)Nc1ccc2c(c1)C(=O)N(C)C[C@H](OC)[C@@H](C)CN(C(=O)C1CCC1)[C@@H](C)CO2	.	.	-2	.	.	.	.
